Laboratory results: PubChem BioAssay (Tox21)
Inconclusive results are not listed. Active and inactive are the calls of the source. Calls follow the shape of the full dose curve.

What follows are compounds tested against Vitamin D3 receptor (Homo sapiens) (UniProt P11473) (assay: qHTS assay to identify small molecule agonists of the vitamin D receptor (VDR) signaling pathway (AID 743222)). Details: HEK293T VDR-UAS-bla, beta-lactamase FRET ratio, 16 h; series mostly up to 63.5 µM; activation: at the top concentration.
Sequence of Vitamin D3 receptor (Homo sapiens) (P11473 whole entry, looked up): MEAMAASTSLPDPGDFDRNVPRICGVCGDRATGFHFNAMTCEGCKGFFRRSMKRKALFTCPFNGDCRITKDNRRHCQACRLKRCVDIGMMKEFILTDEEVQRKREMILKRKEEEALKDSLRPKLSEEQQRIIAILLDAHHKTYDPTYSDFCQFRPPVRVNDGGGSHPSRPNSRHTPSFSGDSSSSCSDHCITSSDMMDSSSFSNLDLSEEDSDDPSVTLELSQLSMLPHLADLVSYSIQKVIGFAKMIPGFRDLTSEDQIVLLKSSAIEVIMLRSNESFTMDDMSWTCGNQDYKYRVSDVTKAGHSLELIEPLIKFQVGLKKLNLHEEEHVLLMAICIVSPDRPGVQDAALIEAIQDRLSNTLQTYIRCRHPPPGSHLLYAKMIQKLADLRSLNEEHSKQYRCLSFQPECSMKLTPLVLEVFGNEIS
Description: National Center for Advancing Translational Sciences [NCATS]
NIH Chemical Genomics Center [NCGC]
U.S. Environmental Protection Agency [EPA]
National Institutes of Environmental Health Sciences [NIEHS]
National Toxicology Program [NTP]
U.S. Food and Drug Administration [FDA]
The vitamin D receptor (VDR), a member of nuclear hormone receptor superfamily, plays a critical role in calcium homeostasis and bone metabolism. It is also involved in cell differentiation and growth, and thrombogenicity.
Tox21 Assay Protocol Summary:
VDR-bla cells were dispensed at 2,000 cells/6 uL/well into black wall/clear-bottom 1536-well plates using a Multidrop Combi (Thermo Fisher Scientific, Waltham, MA) dispenser. After the assay plates were incubated at a 37C and 5% CO2 for 4 h, 23 nL of compounds dissolved in DMSO, positive controls or DMSO only was transferred to the assay plate by a Pintool station (Kalypsys, San Diego, CA). The plates were incubated at 37C and 5% CO2 for 16 h. After 1 uL of LiveBLAzerTM B/G FRET substrate was added using a Bioraptr Flying Reagent Dispenser (FRD) workstation (Beckman Coulter, Indianapolis, IN, USA), the plates were incubated at room temperature for 2 h, and fluorescence intensity was measured by an Envision plate reader (PerkinElmer, Shelton, CT).
% is scaled to controls: 0 for no effect and ±100 for the full control effect.

| SMILES | activation |
| --- | --- |
| COC(C(=O)O)c1ccccc1 (stereo not given) | -5.85% (inactive) |
| O=C1OC(=O)c2cc([N+](=O)[O-])ccc21 | 1.03% (inactive) |
| CC(C)CCCCCCN | 1.61% (inactive) |
| C=C(C)[C@@H]1CCC2=CC(=O)C[C@@H](C)[C@]2(C)C1 | -11.5% (inactive) |
| Cc1cc(C)cc(OCC2CNC(=O)O2)c1 (stereo not given) | -0.809% (inactive) |
| CCCCCCCCCCCCCCCCCC(=O)OCCCCCCCCCCCCCC(C)C | 6.65% (inactive) |
| CCN1CCN(c2cc3c(cc2F)c(=O)c(C(=O)O)cn3C2CC2)CC1 | -14.6% (inactive) |
| CC(C)CCOC(=O)CC(C)C | -2.11% (inactive) |
| COc1cccc(Br)c1 | -1.4% (inactive) |
| c1ccc2cnncc2c1 | 1.02% (inactive) |
| CCO[Si](CCCN=C=O)(OCC)OCC | -6.78% (inactive) |
| C=C(C)C(=O)OCCC(C)OC(=O)C(=C)C (stereo not given) | 0.564% (inactive) |
| C#CC(C)(O)CC(C)C (stereo not given) | 2.42% (inactive) |
| C[N+](C)(C)CC[N+]1(C)Cc2c(Cl)c(Cl)c(Cl)c(Cl)c2C1 | 5.57% (inactive) |
| C=C(C)C(=O)NCCCN(C)C | 4.47% (inactive) |
| CCCCCCCCN(C)CCCCCCCC | -4.66% [at 81.1 µM] (inactive) |
| CCCCCCC(=O)OCC | 0.696% (inactive) |
| Cc1ccccc1C(=O)O | -0.28% (inactive) |
| C1CCCCCCCCCCC1 | 3.94% [at 29.5 µM] (inactive) |
| NC(CS)C(=O)O (stereo not given) | 3.12% (inactive) |

| SMILES | activation |
| --- | --- |
| CC12CCC(CC1=O)C2(C)C (stereo not given) | -0.402% (inactive) |
| CC(=O)CCc1ccc(O)cc1 | 3.29% (inactive) |
| COc1cccc(OC)c1 | 6.04% (inactive) |
| N#CCN(CC#N)CCN(CC#N)CC#N | -0.302% (inactive) |
| O=C(CCOCCOCCOCCOCCC(=O)Nc1c(I)cc(I)c(C(=O)O)c1I)Nc1c(I)cc(I)c(C(=O)O)c1I | 1.78% (inactive) |
| CC(=O)c1ccc(C)cc1 | 9.3% (inactive) |
| CCC(=O)/C=C/c1ccc(OC)cc1 | 1.17% (inactive) |
| O=Cc1ccccc1[N+](=O)[O-] | 0.927% (inactive) |
| CCOC(=O)Cn1c(=O)sc2cccc(Cl)c21 | 1.65% (inactive) |
| CN(C)CCn1nnnc1SCC1=C(C(=O)O)N2C(=O)[C@@H](NC(=O)Cc3csc(N)n3)[C@H]2SC1 | 4.67% (inactive) |
| CN1[C@@H]2CC[C@H]1CC(NC(=O)n1c(=O)[nH]c3ccccc31)C2 (stereo not given in full) | -2.7% (inactive) |
| C/C=C1\C(=O)C[C@H]2[C@@H]3CCC4=CC(=O)CC[C@]4(C)[C@H]3CC[C@]12C | -6.84% (inactive) |
| OC/C=C/c1ccccc1 | 5.66% [at 81.1 µM] (inactive) |
| FC(F)(F)C(F)(F)C(F)(F)C(F)(F)C(F)(F)C(F)(F)C(F)(F)C(F)(F)C(F)(F)C(F)(F)F | 0.833% [at 6.01 µM] (inactive) |
| CC(=O)N[C@@H](CCC(N)=O)C(=O)O | 0.0288% (inactive) |
| C=CCSCC1Nc2cc(Cl)c(S(N)(=O)=O)cc2S(=O)(=O)N1 (stereo not given) | 9% (inactive) |
| CN(C)N=Nc1ccccc1 | 1.53% (inactive) |
| O=C(O)c1ccc[n+]([O-])c1 | -2.04% (inactive) |
| CCCCCCCCCCCCCCC | 6.49% (inactive) |
| CCCCOCC(C)OCC(C)O (stereo not given) | 1.1% [at 81.1 µM] (inactive) |
